Data from PubChem BioAssay (NCATS).
“And” between values parts separate entries of the source, which are not always exact repeats. Equal values may be shown once. A number with no mark means an inactive call. Inconclusive results are not listed. The source made the active and inactive calls. Unless noted, the call rests on the fitted dose curve; in most records, active means well fitted curve in either direction with a large enough effect (not every such curve was filed as active); inconclusive means small, poorly fitted or top-dose-only effect, or another doubt; inactive means flat fitted curve, though single readings scatter.

Experiments:
[1] = AP1 Signaling Pathway (AID 357); details: ME-180 AP-1-bla reporter, EGF-induced, beta-lactamase ratio, 5 h; at 7.69 µM (top of the series) unless noted;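 further: ME-180 reporter cells stimulated with EGF at its EC50 level; on the % scale 0 is the no-effect control and ±100 the full control effect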
Outline: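 Cells are seeded overnight, exposed to compound titrations and an EC50 level of EGF for 5 hours at 37 °C, then loaded with CCF4 dye for 2.5 hours. Beta-lactamase activity under the AP-1 element is read as a blue/green ratio.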

[2] = molecular target: Cytochrome P450 1A2 (Homo sapiens) (UniProt P05177); assay: p450-cyp1a2 (AID 410; calls by dose curve; further: potency means the concentration at half of the fitted maximal effect;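 on activity change, negative = inhibition: -100% = full effect of reference inhibitor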)
Cytochrome P450 1A2 (Homo sapiens), sequence (P05177 whole entry, looked up): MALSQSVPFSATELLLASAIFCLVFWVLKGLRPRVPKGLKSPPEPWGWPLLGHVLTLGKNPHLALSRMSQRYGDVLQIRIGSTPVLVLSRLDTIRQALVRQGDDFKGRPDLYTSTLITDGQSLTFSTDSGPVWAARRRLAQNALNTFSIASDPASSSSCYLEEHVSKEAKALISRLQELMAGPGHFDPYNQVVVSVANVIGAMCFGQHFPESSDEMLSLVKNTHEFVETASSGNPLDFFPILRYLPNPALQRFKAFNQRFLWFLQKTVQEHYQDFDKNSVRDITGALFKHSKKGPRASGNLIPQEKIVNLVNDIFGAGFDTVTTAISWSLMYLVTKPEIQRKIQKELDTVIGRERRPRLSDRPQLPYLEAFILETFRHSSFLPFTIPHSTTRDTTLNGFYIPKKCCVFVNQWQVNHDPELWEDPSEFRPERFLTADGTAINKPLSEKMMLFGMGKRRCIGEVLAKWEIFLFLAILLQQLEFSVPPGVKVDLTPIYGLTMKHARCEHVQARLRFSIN
Outline: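 Inhibition was calculated relative to 57 uM furafylline (full inhibition). The reaction used human CYP1A2 at 20nM with Luciferin-ME at its Km, 100uM, driven by an NADPH-regenerating system for 60 min at room temperature.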

[3] = NFAT Signaling Pathway (AID 444); details: Jurkat NFAT-bla M1, carbachol, beta-lactamase ratio, 5 h; at 7.69 µM (top of the series) unless noted;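 further: carbachol stimulus at about its EC50 of 1 µM final; on the % scale 0 is the no-effect control and ±100 the full control effect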
Outline: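 Jurkat cells carrying an NFAT-driven β-lactamase reporter and co-transfected muscarinic M1 receptor were treated with compound plus carbachol (1 uM final, an EC50 level) for 5 h at 37 °C. CCF4 loading followed for 1 h at RT; 460/530 nm ratio gave %activity.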

[4] = Stat Signaling Pathway (AID 446); details: ME-180 SIE beta-lactamase reporter, IL-6 stimulated, 5 h; at 7.69 µM (top of the series) unless noted;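 further: ME-180 cervical cancer cells given 40 pM IL-6 alongside compound; SIE-controlled beta-lactamase reporter measured as 460/530 nm FRET emission ratio; on the % scale 0 is the no-effect control and ±100 the full control effect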
Outline: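 ME-180 cells carrying a SIE-driven beta-lactamase reporter are stimulated with 40 pM IL-6 for 5 h at 37C in the presence of compound. The 460/530 nm FRET substrate ratio is read after 2.5 h at RT. Data are normalised to 300 pM IL-6 and to 125 nM JAK inhibitor controls.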

[5] = molecular target: Glucocorticoid receptor (Homo sapiens) (UniProt P04150); assay: GR-GFP Redistribution (AID 450;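 active means compounds whose dose series gives a full or clear partial fitted curve of increased nuclear translocation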; further: potency means the concentration at half of the fitted maximal effect); details: U2OS GR-GFP nuclear translocation, laser cytometry, 2 h
Glucocorticoid receptor (Homo sapiens), sequence (P04150 whole entry, looked up, the tested form may be a part): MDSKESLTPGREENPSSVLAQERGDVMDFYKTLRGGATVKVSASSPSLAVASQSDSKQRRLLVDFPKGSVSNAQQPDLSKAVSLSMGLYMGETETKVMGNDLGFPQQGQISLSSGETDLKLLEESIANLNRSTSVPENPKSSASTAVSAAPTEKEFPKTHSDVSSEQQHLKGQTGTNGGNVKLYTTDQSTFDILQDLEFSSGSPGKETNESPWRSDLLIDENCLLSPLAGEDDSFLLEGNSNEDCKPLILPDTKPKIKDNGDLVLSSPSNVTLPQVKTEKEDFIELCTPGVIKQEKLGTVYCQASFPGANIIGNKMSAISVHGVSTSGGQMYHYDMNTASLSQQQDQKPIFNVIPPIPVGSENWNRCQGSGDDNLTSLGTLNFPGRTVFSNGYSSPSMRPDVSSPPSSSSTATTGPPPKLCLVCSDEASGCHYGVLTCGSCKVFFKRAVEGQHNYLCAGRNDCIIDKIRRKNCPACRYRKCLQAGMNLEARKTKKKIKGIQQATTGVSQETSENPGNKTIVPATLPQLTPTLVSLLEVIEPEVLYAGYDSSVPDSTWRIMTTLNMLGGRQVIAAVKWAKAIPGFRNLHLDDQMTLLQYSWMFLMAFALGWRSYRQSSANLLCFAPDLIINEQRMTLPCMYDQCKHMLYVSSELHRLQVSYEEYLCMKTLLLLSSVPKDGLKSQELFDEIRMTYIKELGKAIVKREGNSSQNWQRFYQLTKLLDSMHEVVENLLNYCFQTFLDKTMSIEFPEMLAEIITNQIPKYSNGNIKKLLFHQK

[6] = molecular target: Glucocorticoid receptor (Homo sapiens) (UniProt P04150); assay: GR-EFC Redistribution (AID 451; calls by dose curve; further: potency means the concentration at half of the fitted maximal effect); details: CHO-K1 GR-EFC translocation, beta-gal luminescence, 2 h
Outline: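 CHO-K1 cells stably expressing nuclear-localized β-gal enzyme acceptor and GR fused C-terminally to the enzyme donor fragment; ligand-driven nuclear translocation restores β-gal by complementation. Compounds titrated up to 46 uM final, 2 h at 37 °C; luminescence read.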

[7] = molecular target: Mitogen-activated protein kinase 10 (Mus musculus) (UniProt Q61831); assay: JNK3 AlphaScreen Assay (AID 530);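 further: kinase came from lysate of stimulated human HepG2 cells; signal reports phosphorylation of biotinylated GST-cJun 1-79 at Ser73 with 10 µM ATP; on the % scale 0 is the no-effect control and ±100 the full control effect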
Outline: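 JNK3 came from HepG2 lysates pre-activated with IL-1beta and TNF-alpha and phosphorylated biotinylated GST-cJun (1-79) at 10 uM ATP, pH 7.6, room temperature. Compounds were titrated. AlphaScreen signal used anti-phospho-cJun (Ser73) antibody.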

[8] = molecular target: 3',5'-cyclic-AMP phosphodiesterase 4B (Homo sapiens) (UniProt Q07343); assay: qHTS Assay for Inhibitors of PDE-IV (AID 607; active means well fitted activation curve with a large enough effect in the main read-out, with a control signal flat, not every such curve was filed as active; further: % of control where 0% means no effect)
3',5'-cyclic-AMP phosphodiesterase 4B (Homo sapiens), sequence (Q07343 whole entry, looked up): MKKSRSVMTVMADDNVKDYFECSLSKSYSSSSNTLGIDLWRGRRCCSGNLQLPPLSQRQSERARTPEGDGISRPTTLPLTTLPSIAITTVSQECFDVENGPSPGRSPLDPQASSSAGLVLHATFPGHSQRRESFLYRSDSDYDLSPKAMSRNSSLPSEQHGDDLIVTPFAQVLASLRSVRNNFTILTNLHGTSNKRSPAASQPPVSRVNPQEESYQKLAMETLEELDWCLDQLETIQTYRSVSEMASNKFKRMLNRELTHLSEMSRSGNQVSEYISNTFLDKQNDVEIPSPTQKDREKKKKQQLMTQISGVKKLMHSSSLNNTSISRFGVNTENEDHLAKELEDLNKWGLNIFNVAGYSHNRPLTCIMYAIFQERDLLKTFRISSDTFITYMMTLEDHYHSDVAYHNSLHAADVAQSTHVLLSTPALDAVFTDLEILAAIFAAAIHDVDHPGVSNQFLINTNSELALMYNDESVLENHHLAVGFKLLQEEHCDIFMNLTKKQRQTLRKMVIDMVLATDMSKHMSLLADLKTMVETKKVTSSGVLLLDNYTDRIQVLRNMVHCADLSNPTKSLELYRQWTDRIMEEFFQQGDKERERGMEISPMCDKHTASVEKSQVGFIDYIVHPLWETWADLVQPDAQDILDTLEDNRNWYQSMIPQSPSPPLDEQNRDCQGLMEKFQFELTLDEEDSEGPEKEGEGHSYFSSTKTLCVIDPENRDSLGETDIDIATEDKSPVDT
Outline: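 HEK293 ACTOne cells with CNG channel (1000/well), endogenous PDE4; membrane potential dye, compounds up to 22.9 uM final. Fluorescence Ex 535/Em 590; RO 20-1724 (100 uM final) as reference.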

[9] = molecular target: Cytochrome P450 2C9 (Homo sapiens) (UniProt P11712); assay: qHTS Assay for Inhibitors and Substrates of Cytochrome P450 2C9 (AID 883; active means well fitted curve in the direction sought with a large enough effect; an effect the other way counts as inactive or inconclusive; further: on the % scale 0 is the no-effect control and ±100 the full control effect; nearly all actives have a fitted effect of over 60% in size)
Outline: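 A luminogenic readout tracked human CYP2C9 (10nM) converting deoxyluciferin (100uM, at KM) in 25mM KPO4 during 60 min at 37C with regenerated NADPH. Values normalized to 57uM sulphaphenazole as complete inhibition.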

[10] = molecular target: Cytochrome P450 2D6 (Homo sapiens) (UniProt P10635); assay: qHTS Assay for Inhibitors and Substrates of Cytochrome P450 2D6 (AID 891; active means well fitted curve in the direction sought with a large enough effect; an effect the other way counts as inactive or inconclusive; further: nearly all actives have a fitted effect of over 60% in size; further: potency means the concentration at half of the fitted maximal effect)
Cytochrome P450 2D6 (Homo sapiens), sequence (P10635 whole entry, looked up): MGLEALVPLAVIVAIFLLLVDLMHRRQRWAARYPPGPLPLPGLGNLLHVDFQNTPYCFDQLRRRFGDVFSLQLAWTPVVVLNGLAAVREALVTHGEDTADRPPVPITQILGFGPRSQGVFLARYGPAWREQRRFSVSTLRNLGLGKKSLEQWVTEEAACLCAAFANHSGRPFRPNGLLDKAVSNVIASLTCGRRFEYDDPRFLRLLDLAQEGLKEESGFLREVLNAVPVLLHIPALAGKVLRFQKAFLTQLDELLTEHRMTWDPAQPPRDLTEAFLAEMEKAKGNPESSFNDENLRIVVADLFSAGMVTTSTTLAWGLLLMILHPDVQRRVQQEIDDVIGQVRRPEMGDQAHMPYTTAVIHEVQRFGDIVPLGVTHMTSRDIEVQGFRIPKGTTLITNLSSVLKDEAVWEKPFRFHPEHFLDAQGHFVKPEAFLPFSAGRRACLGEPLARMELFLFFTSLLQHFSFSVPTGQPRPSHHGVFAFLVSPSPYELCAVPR
Outline: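 Human CYP2D6 (5 nM) with 30 uM Luciferin-ME EGE (at Km) in 100 mM KPO4, compound preincubated 10 min, then NADPH regeneration system for 60 min at room temperature. Luciferin read by luminescence; normalized to 1.43 uM quinidine.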

[11] = molecular target: Muscarinic acetylcholine receptor M1 (Rattus norvegicus) (UniProt P08482); assay: qHTS Assay for Antagonists of Acetylcholine Muscarinic M1 Receptor: Kinetic Measurement of Intracellular Calcium Response (AID 943; active means well fitted curve in the direction sought with a large enough effect; an effect the other way counts as inactive or inconclusive;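 further: Fluo-4 calcium signal as peak divided by basal fluorescence over 4 min; nearly all actives have a fitted effect of over 75% in size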)
Muscarinic acetylcholine receptor M1 (Rattus norvegicus), sequence (P08482 whole entry, looked up): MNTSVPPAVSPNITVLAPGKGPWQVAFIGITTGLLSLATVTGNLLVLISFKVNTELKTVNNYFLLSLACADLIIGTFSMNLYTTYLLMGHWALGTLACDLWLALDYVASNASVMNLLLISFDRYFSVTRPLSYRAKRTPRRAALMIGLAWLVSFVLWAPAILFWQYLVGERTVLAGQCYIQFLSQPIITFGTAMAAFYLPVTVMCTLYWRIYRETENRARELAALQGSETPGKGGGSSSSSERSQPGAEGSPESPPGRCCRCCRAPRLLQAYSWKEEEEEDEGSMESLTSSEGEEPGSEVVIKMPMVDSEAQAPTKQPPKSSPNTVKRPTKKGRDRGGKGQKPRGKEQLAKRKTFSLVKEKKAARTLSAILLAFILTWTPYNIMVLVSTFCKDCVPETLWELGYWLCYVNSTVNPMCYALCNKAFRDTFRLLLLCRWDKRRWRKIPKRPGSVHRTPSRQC
Outline: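 Intracellular calcium flux, recorded with Fluo-4 in a kinetic plate reader, served as signal; the response to carbachol at EC80 (100 nM final) was taken as maximal over minimal fluorescence after a 10 min compound pre-incubation in rat M1-CHO cells.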

[12] = molecular target: Muscarinic acetylcholine receptor M1 (Rattus norvegicus) (UniProt P08482); assay: qHTS Assay for Antagonists of Acetylcholine Muscarinic M1 Receptor: Measurement of IP-One Response (AID 944; active means well fitted curve in the direction sought with a large enough effect; an effect the other way counts as inactive or inconclusive; further: nearly all actives have a fitted effect of over 75% in size)
Outline: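 Steps: plate transfected CHO-M1 cells overnight; add test compound, 10 min; add carbachol (200 nM, EC80) in stimulation buffer with LiCl; incubate 30 min; add labelled IP1 tracer and anti-IP1 antibody in lysis buffer; read HTRF after 10 min.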

[13] = molecular target: Pyruvate kinase PKM (Homo sapiens) (UniProt P14618); assay: qHTS Assay for Activators of Human Muscle Pyruvate Kinase (AID 954; active means well fitted curve in the direction sought with a large enough effect, not every such curve was filed as active;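 further: 0% = uninhibited enzyme and -100% = no enzyme or full thiadiazolimine inhibition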)
Pyruvate kinase PKM (Homo sapiens), sequence (P14618 whole entry, looked up): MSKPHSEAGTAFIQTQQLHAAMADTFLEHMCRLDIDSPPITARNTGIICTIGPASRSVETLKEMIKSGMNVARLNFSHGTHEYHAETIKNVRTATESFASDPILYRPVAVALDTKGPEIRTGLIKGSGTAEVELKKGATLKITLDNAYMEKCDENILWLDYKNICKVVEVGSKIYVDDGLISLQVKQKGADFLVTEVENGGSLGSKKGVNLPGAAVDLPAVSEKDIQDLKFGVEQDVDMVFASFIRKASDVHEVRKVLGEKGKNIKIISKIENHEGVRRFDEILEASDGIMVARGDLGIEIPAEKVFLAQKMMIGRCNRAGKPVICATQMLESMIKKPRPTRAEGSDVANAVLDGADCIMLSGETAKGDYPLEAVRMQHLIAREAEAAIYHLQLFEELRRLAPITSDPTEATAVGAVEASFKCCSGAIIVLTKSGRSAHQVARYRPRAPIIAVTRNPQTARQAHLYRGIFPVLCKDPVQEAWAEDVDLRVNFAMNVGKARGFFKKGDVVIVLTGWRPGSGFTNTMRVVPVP
Outline: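 Purified human PKM2 (0.1 nM) with 0.5 mM PEP (Km) and 0.1 mM ADP in 50 mM imidazole pH 7.2, KCl, MgCl2, 1 h at room temperature; ATP formed read by coupled luciferase luminescence. Normalized to no-enzyme/110 uM thiadiazolimine inhibition; 0.3 nM enzyme column for activation.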

[14] = molecular target: Alpha-galactosidase A (Homo sapiens) (UniProt P06280); assay: Counterscreen for Glucocerebrosidase Inhibitors: qHTS Assay for Human alpha-Galactosidase at pH 4.5 (AID 992; active means well fitted curve in the direction sought with a large enough effect; an effect the other way counts as inactive or inconclusive; further: 0% is about no effect)
Alpha-galactosidase A (Homo sapiens), sequence (P06280 whole entry, looked up): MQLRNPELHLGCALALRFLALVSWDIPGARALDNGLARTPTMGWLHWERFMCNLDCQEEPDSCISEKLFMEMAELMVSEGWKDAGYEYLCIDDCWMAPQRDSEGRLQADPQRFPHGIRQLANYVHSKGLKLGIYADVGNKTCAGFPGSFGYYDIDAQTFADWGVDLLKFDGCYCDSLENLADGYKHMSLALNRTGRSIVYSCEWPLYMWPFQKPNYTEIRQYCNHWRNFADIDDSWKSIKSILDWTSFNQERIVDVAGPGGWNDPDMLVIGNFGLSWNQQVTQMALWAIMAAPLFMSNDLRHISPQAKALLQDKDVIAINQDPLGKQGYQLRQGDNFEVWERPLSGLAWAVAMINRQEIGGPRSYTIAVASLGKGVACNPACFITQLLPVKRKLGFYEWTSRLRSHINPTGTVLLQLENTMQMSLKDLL
Outline: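 Human enzyme (2 nM) with 80 uM 4-methylumbelliferyl alpha-D-galactopyranoside in 50 mM citric acid, 0.005% Tween-20, pH 4.5, 20 min at room temperature. Compounds 0.7 nM–77 uM; fluorescence Ex 365/Em 440 after pH 10 stop; AC50 from Hill fits.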

[15] = molecular target: alpha-glucosidase (Oryza sativa, rice) (UniProt Q653V4); assay: Counterscreen for Glucocerebrosidase Inhibitors: qHTS Assay for Rice alpha-Glucosidase at pH 5.0 (AID 997; active means well fitted curve in the direction sought with a large enough effect; an effect the other way counts as inactive or inconclusive;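 further: 0% = full activity with enzyme and -100% = basal without enzyme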)
Outline: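 Rice alpha-glucosidase (4 nM final) with 400 uM 4-methylumbelliferyl-alpha-D-glucopyranoside in citrate buffer pH 5.0, 20 min at room temperature, stopped at pH 10; fluorescence 365/440 nm, compounds 0.7 nM–77 uM, AC50 from Hill fits.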

[16] = molecular target: Cytochrome P450 3A4 (Homo sapiens) (UniProt P08684); assay: qHTS Assay for Activators of Cytochrome P450 3A4 (AID 885; active means well fitted curve in the direction sought with a large enough effect; an effect the other way counts as inactive or inconclusive; further: nearly all actives have a fitted effect of over 65% in size)
Cytochrome P450 3A4 (Homo sapiens), sequence (P08684 whole entry, looked up): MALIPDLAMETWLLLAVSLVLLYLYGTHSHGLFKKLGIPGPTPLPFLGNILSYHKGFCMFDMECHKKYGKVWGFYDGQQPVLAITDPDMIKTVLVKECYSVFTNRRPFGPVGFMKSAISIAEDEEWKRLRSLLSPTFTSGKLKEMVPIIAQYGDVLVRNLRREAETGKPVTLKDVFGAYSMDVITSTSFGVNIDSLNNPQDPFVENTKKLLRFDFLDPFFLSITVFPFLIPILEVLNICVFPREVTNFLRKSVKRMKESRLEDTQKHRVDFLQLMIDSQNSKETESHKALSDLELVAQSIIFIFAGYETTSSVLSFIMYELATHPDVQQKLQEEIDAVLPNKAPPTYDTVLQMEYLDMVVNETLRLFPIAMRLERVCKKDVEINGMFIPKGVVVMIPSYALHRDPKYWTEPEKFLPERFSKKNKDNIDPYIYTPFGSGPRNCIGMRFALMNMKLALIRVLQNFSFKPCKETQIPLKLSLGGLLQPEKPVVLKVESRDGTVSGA
Outline: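 Human CYP3A4 (20 nM) with Luciferin-PPXE at 25 uM (its KM) in 200 mM KPO4; 10 min compound preincubation, then NADPH regeneration and 60 min reaction at RT. Luciferin read by luminescence; normalized to 57 uM ketoconazole full inhibition.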

[17] = molecular target: Cytochrome P450 2C19 (Homo sapiens) (UniProt P33261); assay: qHTS Assay for Inhibitors and Substrates of Cytochrome P450 2C19 (AID 899; active means well fitted curve in the direction sought with a large enough effect; an effect the other way counts as inactive or inconclusive; further: potency means the concentration at half of the fitted maximal effect; nearly all actives have a fitted effect of over 60% in size)
Outline: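 NADPH-dependent conversion of Luciferin-H EGE (10uM, at KM) by 5nM enzyme in 50mM KPO4, 60 min at 37C following 10 min compound preincubation. Stopped with luciferin detection buffer; luminescence read after 20 min.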

[18] = molecular target: Pyruvate kinase (Leishmania mexicana) (UniProt Q27686); assay: qHTS Validation Assay for Inhibitors of Leishmania Mexicana Pyruvate Kinase (AID 945; active means well fitted curve in the direction sought with a large enough effect; an effect the other way counts as inactive or inconclusive;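 further: 0% = DMSO only neutral control wells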)
Pyruvate kinase (Leishmania mexicana), sequence (Q27686 2-499 E452W): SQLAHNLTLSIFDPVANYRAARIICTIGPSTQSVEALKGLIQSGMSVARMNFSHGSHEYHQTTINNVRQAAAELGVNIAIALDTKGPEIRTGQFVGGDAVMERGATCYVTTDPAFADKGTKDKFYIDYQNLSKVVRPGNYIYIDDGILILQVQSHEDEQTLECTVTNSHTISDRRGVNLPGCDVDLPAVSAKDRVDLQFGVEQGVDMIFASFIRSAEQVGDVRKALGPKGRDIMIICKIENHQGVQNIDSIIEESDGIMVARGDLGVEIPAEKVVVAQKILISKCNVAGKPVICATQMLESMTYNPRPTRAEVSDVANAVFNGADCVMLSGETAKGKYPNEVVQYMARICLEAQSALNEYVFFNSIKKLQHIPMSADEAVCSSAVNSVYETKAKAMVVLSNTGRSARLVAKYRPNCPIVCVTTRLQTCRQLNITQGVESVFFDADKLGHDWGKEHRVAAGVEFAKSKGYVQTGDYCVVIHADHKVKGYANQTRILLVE
Outline: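 An endpoint luciferase assay: 0.2 nM LmPYK E451W turns over 0.5 mM PEP with 0.1 mM ADP for 1 h at room temperature, pH 7.2, before PKLight addition. Values are normalized to DMSO-only wells.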

[19] = qHTS Assay for Identification of Small Molecule Agonists for Thrombopoietin (TPO) Signaling Pathway (AID 917; active means well fitted curve in the direction sought with a large enough effect; an effect the other way counts as inactive or inconclusive; further: on the % scale 0 is the no-effect control and ±100 the full control effect)
Outline: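 Luminescence from a Glycoprotein IIb promoter–driven luciferase reporter served as read-out in murine Ba/F3 cells carrying the human TPO receptor. Cells, deprived of IL-3 overnight, received compounds with 26 pM TPO and were incubated 24 hrs at 37 C.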

SMILES | activity change, negative = inhibition [1] | Potency [2] | activity change, negative = inhibition [3] | activity, negative = inhibition [4] | Potency [5] | Potency [6] | Potency [7] | Potency [8] | Potency [9] | Potency [10] | Potency [11] | Potency [12] | outcome [13] | outcome [14] | Potency [15] | Potency [16] | Potency [17] | outcome [18] | activity change, negative = inhibition [2] | outcome [19]
O=C1OC(=O)[C@@H]2[C@@H]1[C@@H]1CC[C@H]2O1 | 4.01% [at 38 µM] | inactive | 5.96% [at 38 µM] | -11.3% [at 38 µM] | > 46 µM | > 46 µM | inactive | inactive | inactive | inactive | inactive | inactive | inactive | inactive | inactive |  |  |  |  | 
Cc1cc2c(cc1C)NC1=C(N2)O[C@H](c2c[nH]c3ccc(COc4ccccc4)cc23)C1=O | -28.4% | 2.51 µM (active) | 2.39% | -5.89% | > 46 µM | > 9.22 µM | inactive | inactive |  |  |  |  |  |  |  | inactive | 0.501 µM (active) |  |  | 
NNC(=O)CNc1cccc(Br)c1 | -0.367% | 0.501 µM (active) | -6.61% | -6.81% | > 46 µM | > 9.22 µM | inactive | inactive |  |  |  |  |  |  |  | inactive |  |  |  | 
CN(C)C(=O)/N=N\C(=O)N(C)C | 9.37% [at 38 µM] | inactive | -14.2% [at 38 µM] | 5.55% [at 38 µM] | > 46 µM | > 46 µM | inactive | inactive |  |  | inactive | inactive | inactive | inactive | inactive |  |  | inactive |  | 
CSC1(SC2=NCCN2)SC2(NCCN2)S1 | -0.329% | 0.398 µM (active) | -0.372% | 5.32% | > 46 µM | > 9.22 µM | inactive | inactive |  | 3.98 µM (active) |  |  |  |  |  | inactive | 1.58 µM (active) |  |  | 
O=C(O)c1cccc2cccc(-c3cccc4cccc(C(=O)O)c34)c12 | 4.88% |  | 10.7% | 6.14% | > 46 µM | > 9.22 µM |  | inactive |  |  |  |  |  |  |  |  |  |  | -12.3% [at 2.29 µM] | 
CC(C)C[C@H](NC(=O)[C@@H](O)[C@@H](N)Cc1ccccc1)C(=O)O | 16.3% [at 38 µM] and 2.81% [at 38 µM] | inactive | -15.3% [at 38 µM] and -3.04% [at 38 µM] | 25.1% [at 38 µM] and 3.44% [at 38 µM] | > 46 µM | > 46 µM | inactive | inactive |  |  |  | inactive | inactive | inactive | inactive |  |  | inactive |  | inactive
